Our source for the Potency values is PubChem BioAssay (Tox21).

SMILES strings stand for the structures. Records with an inconclusive call do not appear. Calls of active or inactive are those of the source. Unless noted, the call rests on the fitted dose curve.

The nature of assay [1]: qHTS assay to identify small molecule agonists of the sonic hedgehog signaling (Shh) pathway (AID 1259368).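 Further: NIH/3T3-derived 3T3Gli1-Luc cells carrying a stable Gli1-driven firefly luciferase reporter; series mostly up to about 92 µM; nearly all actives have a fitted effect of over 15% in size.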 A digest of the protocol:
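Stable NIH/3T3 Gli1-Luc reporter clone; 24 hr cpd exposure after a 4 hr settling period; luminescence endpoint.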
A general note: In qHTS, concentration-response curves come from the screen itself.

The nature of assay [2]: qHTS assay to identify small molecule antagonists of the sonic hedgehog signaling (Shh) pathway (AID 1259369). Further: nearly all actives have a fitted effect of over 45% in size. Further: potency means the concentration at half of the fitted maximal effect. The essentials:
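Gli1 transcriptional reporter (firefly Luc) in NIH/3T3 background, conditioned-medium activated. 24hr exposure, luminescence endpoint.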

For assay [3], the target named is Estrogen receptor beta (Homo sapiens) (UniProt Q92731). The assay is described as follows: qHTS assay to identify small molecule agonists of the estrogen receptor beta (ER-beta) signaling pathway (AID 1259377; active means well fitted activation curve with a large enough effect in the signal ratio in the repeat runs, not every such curve was filed as active; the % refers to the signal ratio). A digest of the protocol: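 HEK293T ER-beta-UAS-bla; 2% charcoal-stripped FBS; cells pre-incubated 6 hr, compound 16 hr, 37C/5% CO2; LiveBLAzer B/G FRET substrate 2 h RT; fluorescence intensity read.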
Chain of Estrogen receptor beta (Homo sapiens) (Q92731 whole entry, looked up): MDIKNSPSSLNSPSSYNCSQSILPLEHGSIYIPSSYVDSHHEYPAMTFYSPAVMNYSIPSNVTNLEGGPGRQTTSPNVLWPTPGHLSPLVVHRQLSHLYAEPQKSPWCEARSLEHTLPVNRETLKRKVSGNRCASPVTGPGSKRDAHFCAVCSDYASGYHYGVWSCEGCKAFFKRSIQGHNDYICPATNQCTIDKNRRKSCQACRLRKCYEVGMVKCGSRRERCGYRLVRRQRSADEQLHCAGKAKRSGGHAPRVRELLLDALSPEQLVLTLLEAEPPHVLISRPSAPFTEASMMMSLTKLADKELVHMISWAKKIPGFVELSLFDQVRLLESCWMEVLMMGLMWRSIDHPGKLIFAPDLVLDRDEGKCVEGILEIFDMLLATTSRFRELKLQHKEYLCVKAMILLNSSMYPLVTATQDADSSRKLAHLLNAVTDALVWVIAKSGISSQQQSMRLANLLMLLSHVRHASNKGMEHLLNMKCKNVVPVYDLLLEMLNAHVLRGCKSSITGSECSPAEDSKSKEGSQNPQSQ

Assay [4] has the same target. Nature of the assay: qHTS assay to identify small molecule antagonists of the estrogen receptor beta (ER-beta) signaling pathway (AID 1259378; active means well fitted inhibition curve with a large enough effect in the signal ratio in the repeat runs, not every such curve was filed as active; the % refers to the signal ratio). A digest of the protocol: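 Antagonist mode: compounds added to beta-lactamase reporter HEK293T ER-beta-UAS cells stimulated with E2 (1nM final), 16 hr at 37C. LiveBLAzer B/G FRET substrate, 2 hours room temperature, fluorescence read-out.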

A short description of assay [5]: qHTS assay to identify small molecule agonists of the androgen receptor (AR) signaling pathway in the presence of an antagonist - cell viability counter screen (AID 1259379; active means well fitted curve in the direction sought with a large enough effect in the repeat runs; an effect the other way counts as inactive or inconclusive;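 further: MDA-kb2 human breast cancer cells carrying an MMTV luciferase reporter; series mostly up to about 92 µM; nearly all actives have a fitted effect of over 25% in size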). The essentials:
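Counter screen for cell viability run in parallel with the AR agonist-mode luciferase assay. MDA-kb2 cells were co-treated with nilutamide (3.0uM final) and compounds, then incubated 16 hr at 37C, and CellTiter-Fluor fluorescence was measured.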

Assay [6] is described as follows: qHTS assay to identify small molecule agonists of the estrogen receptor beta (ER-beta) signaling pathway - cell viability counter screen (AID 1259380; active means well fitted curve in the direction sought with a large enough effect in the repeat runs; an effect the other way counts as inactive or inconclusive; further: nearly all actives have a fitted effect of over 30% in size). The essentials:
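In this qHTS counter screen, HEK293T cells carrying an ER-beta/UAS beta-lactamase reporter, grown in 2% charcoal-stripped FBS, received compound for 16 hr; ATP-based CellTiter-Glo luminescence was then read after 30 min at room temperature.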

Assay [7] can be described thus: qHTS assay to identify small molecule antagonists of the estrogen receptor beta (ER-beta) signaling pathway - cell viability counter screen (AID 1259382; active means well fitted curve in the direction sought with a large enough effect in the repeat runs; an effect the other way counts as inactive or inconclusive;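 further: HEK293T cells carrying ER-beta-UAS-bla reporter stimulated with estradiol; series mostly up to about 92 µM; nearly all actives have a fitted effect of over 55% in size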). The essentials:
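HEK293T ER-beta-UAS-bla, 2% charcoal-stripped FBS; compounds + 1nM E2 16 hr 37C; CellTiter-Glo luminescence, 30 min RT.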

The nature of assay [8]: qHTS assay to identify small molecule agonists or antagonists of the thyroid stimulating hormone receptor (TSHR) signaling pathway - wild type cell line counter screen (AID 1259384). A digest of the protocol: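 Counter screen in untransfected Hek293: compounds (15-point titration, triplicate) plus phosphodiesterase inhibitor Ro20-1724 added after 18 h plating; 30 min RT. Intracellular cAMP via competitive d2/cryptate immunoassay, 1 h incubation.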

The target of assay [9] is Estrogen receptor (Homo sapiens) (UniProt P03372). Nature of the assay: qHTS assay to identify small molecule agonists of the estrogen receptor alpha (ER-alpha) signaling pathway in the presence of an antagonist (AID 1259383). Further: top concentration of the series differs between compounds; nearly all actives have a fitted effect of over 15% in size. The essentials:
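ER-alpha agonism measured under antagonist challenge: 10.0nM ICI-182,780 (final) plus compound, 15 concentrations, 22hr, VM7Luc4E2 ERE-luciferase cells. Read by luminescence.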

In assay [10] the target is Androgen receptor (Homo sapiens) (UniProt P10275). Nature of the assay: qHTS assay to identify small molecule agonists of the androgen receptor (AR) signaling pathway in the presence of an antagonist (AID 1259381). Further: nearly all actives have a fitted effect of over 15% in size. The essentials: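 AR antagonist background: nilutamide 3.0uM final. Cell line: MDA-kb2, MMTV-driven luciferase, responsive to both AR and GR. Exposure 16hr, 37C, no CO2; ONE-Glo luminescence.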
Chain of Androgen receptor (Homo sapiens) (P10275 whole entry, looked up): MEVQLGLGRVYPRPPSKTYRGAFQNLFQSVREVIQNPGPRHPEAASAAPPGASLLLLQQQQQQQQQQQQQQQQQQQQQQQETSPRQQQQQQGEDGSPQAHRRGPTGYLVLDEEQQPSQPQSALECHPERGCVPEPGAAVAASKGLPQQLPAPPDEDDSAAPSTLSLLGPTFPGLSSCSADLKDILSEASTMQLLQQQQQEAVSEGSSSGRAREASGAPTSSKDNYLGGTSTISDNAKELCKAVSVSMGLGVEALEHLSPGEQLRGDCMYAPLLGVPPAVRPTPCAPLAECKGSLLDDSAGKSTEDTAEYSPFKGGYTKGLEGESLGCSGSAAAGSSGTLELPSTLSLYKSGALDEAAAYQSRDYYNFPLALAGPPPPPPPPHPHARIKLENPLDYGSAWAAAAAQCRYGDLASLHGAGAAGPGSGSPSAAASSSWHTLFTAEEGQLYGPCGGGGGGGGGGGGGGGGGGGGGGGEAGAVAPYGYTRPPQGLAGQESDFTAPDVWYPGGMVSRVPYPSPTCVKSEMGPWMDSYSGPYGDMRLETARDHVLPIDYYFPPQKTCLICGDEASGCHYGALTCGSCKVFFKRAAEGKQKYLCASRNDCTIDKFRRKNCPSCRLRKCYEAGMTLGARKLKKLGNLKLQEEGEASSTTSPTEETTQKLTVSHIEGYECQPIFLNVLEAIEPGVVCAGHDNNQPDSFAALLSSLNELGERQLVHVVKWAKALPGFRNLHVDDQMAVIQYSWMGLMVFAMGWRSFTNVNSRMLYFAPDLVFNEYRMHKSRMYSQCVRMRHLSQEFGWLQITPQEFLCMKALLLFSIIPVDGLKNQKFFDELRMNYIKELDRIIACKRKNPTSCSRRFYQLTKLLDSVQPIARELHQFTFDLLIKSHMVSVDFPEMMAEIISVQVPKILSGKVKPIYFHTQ

Chain of Estrogen receptor (Homo sapiens) (P03372 whole entry, looked up): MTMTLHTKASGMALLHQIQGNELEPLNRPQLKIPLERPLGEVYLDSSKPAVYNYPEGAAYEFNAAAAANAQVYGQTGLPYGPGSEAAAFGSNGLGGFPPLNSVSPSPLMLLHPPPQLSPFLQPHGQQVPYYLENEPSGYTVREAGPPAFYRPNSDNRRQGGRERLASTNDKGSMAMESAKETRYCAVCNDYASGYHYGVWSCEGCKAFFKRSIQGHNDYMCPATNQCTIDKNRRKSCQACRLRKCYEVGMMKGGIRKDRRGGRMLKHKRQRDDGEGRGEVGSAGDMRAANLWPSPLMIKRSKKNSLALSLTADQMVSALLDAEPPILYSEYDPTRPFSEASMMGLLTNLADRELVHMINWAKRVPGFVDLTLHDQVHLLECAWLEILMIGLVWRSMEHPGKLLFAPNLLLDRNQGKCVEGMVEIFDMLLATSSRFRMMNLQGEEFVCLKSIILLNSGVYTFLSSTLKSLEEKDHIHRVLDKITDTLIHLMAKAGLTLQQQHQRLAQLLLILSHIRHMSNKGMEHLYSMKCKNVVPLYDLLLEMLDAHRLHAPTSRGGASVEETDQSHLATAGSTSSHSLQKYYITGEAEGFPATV

As to `Nc1ccn([C@H]2CS[C@@H](CO)O2)c(=O)n1`, the Potency result in assay [1], in [2], in assay [3], in [4], in assay [5] and in [6] was “inactive” throughout. Moreover, the Potency entry in assay [7] and in assay [8] was “inactive” each time.
Turning to `O=[N+]([O-])c1ccc2ncccc2c1`, the Potency result in assay [1], in [2], in assay [3], in assay [4], in [5] and in assay [6] was “inactive” throughout. The Potency entry in [7], in assay [9] and in [8] was “inactive” each time.
Consider `CCCCCCC(O)CCOC(C)=O` (stereo not given), for which the Potency result in assay [1], in assay [2], in [3], in assay [4], in assay [5] and in [6] was “inactive” in each case. Also, the Potency entry in assay [7], in [9] and in [8] was “inactive” in each case.
Regarding `CCC(C)(C)C(=O)O`, the Potency result in assay [1], in [2], in [3], in assay [4], in assay [5] and in [6] was “inactive” in each case. Moreover, the Potency result in assay [10], in [7], in [9] and in assay [8] was “inactive” throughout.
For `O=C(O)CNC(=O)c1ccccc1I`, the Potency result in assay [1], in assay [2], in assay [3], in assay [4], in [5] and in assay [6] was “inactive” throughout. For the same compound, the Potency result in assay [7], in [9] and in [8] was “inactive” each time.
On to `CCCCOCCOC(=O)c1cccnc1`, for which the Potency result in assay [1], in assay [2], in [3], in [4], in assay [5] and in assay [6] was “inactive” each time. Also, the Potency entry in [10], in assay [7], in assay [9] and in assay [8] was “inactive” throughout.
Take `CC(C)c1ccc(C#N)cc1`: the Potency result in assay [1], in assay [2], in [3], in assay [4], in [5] and in assay [6] was “inactive” in each case. The Potency entry in assay [7], in assay [9] and in assay [8] was “inactive” throughout.
Regarding `CCOC(=O)C(C)O` (stereo not given), the Potency entry in assay [1], in assay [2], in [3], in assay [4], in [5] and in [6] was “inactive” throughout. For the same compound, the Potency result in assay [7] and in [9] was “inactive” in each case.
As to `CCC(CO)(CO)CO`, the Potency entry in assay [1], in [2], in assay [3], in [4], in [5] and in assay [6] was “inactive” throughout. For the same compound, the Potency result in assay [10], in assay [7], in [9] and in assay [8] was “inactive” each time.
`CC[C@@H](CO)NCCN[C@@H](CC)CO`: the Potency entry in assay [1], in [2], in assay [3], in assay [4], in assay [5] and in assay [6] was “inactive” each time. Further, the Potency result in assay [7] and in [8] was “inactive” in each case.
As for `O=C(O)CO`, the Potency result in assay [1], in assay [2], in assay [3], in [4], in assay [5] and in assay [6] was “inactive” in each case. In addition, the Potency result in [7], in [9] and in assay [8] was “inactive” throughout.
Take `CC(C)C(=O)OCCOc1ccccc1`: the Potency result in assay [1], in assay [2], in assay [3], in assay [4], in assay [5] and in assay [6] was “inactive” each time. Also, the Potency entry in assay [7], in assay [9] and in assay [8] was “inactive” in each case.
`COc1cc(NC(C)CCCN)c2ncccc2c1` (stereo not given): the Potency result in [1], in assay [2], in assay [3], in [4], in assay [5] and in [6] was “inactive” in each case. Also, the Potency entry in assay [7], in assay [9] and in assay [8] was “inactive” in each case.
For the compound `CCCc1nc2c(C)cc(-c3nc4ccccc4n3C)cc2n1Cc1ccc(-c2ccccc2C(=O)O)cc1`, the Potency result in assay [1], in assay [2], in assay [3], in assay [4], in [5] and in [7] was “inactive” throughout. The Potency result in assay [9] and in [8] was “inactive” in each case.
On to `O=C(O)CCC(=O)OC[C@@H](NC(=O)C(Cl)Cl)[C@H](O)c1ccc([N+](=O)[O-])cc1`, for which the Potency result in assay [1], in assay [2], in [4], in assay [5], in assay [6] and in assay [7] was “inactive” each time.
For the compound `CC(C)(C)NCC(O)COc1cccc2c1C[C@H](O)[C@H](O)C2` (stereo not given in full), the Potency entry in assay [1], in assay [2], in [3], in assay [4], in assay [5] and in [7] was “inactive” each time. Moreover, the Potency result in assay [9] and in [8] was “inactive” each time.
Consider `CC(=O)OCC1=C(C(=O)O)N2C(=O)[C@@H](NC(=O)CSc3ccncc3)[C@H]2SC1`, for which the Potency entry in assay [1], in [2], in assay [3], in assay [4], in assay [5] and in assay [7] was “inactive” throughout. In addition, the Potency result in assay [8] is “inactive”.
Consider `CC(O)Cn1cnc2c1c(=O)n(C)c(=O)n2C` (stereo not given), for which the Potency result in [1], in [2], in [3], in assay [4], in [5] and in [7] was “inactive” in each case.
In the case of `CC(C)c1ccc(C(=O)N=C(N)N)cc1S(C)(=O)=O`, the Potency entry in assay [1], in assay [2], in assay [3], in [5], in assay [6] and in assay [7] was “inactive” each time. Moreover, the Potency result in assay [9] and in assay [8] was “inactive” in each case.
Take `CCOCCC(=O)OCC`: the Potency entry in assay [1], in [2], in assay [4], in [5], in [6] and in [7] was “inactive” each time. Further, the Potency entry in [9] was “inactive”.
Turning to `O=C1NC(=O)c2cccc3cccc1c23`, the Potency entry in [1], in assay [2], in [3], in assay [4], in assay [5] and in [7] was “inactive” in each case. The Potency result in [9] and in [8] was “inactive” throughout.
Turning to `O=c1[nH]c2cc(C(F)(F)F)c(N3CCOCC3)cc2n(CP(=O)(O)O)c1=O`, the Potency entry in assay [1], in assay [2], in assay [4], in assay [5], in [6] and in [7] was “inactive” each time. Besides, the Potency entry in assay [9] is “inactive”.
Consider `CCCCCCCCCCCC(=O)OCC(O)CO` (stereo not given), for which the Potency result in [1], in assay [2], in [3], in assay [5] and in [9] was “inactive” in each case.
Take `CS(=O)(=O)c1ccc([C@@H](C[C@H]2CCC(=O)C2)C(=O)Nc2cnccn2)cc1Cl`: the Potency entry in [1], in assay [2], in [3], in assay [4], in assay [5] and in assay [7] was “inactive” each time. Besides, the Potency entry in assay [9] and in assay [8] was “inactive” throughout.
On to `CC1CCC(C(C)CS)CC1S` (stereo not given), for which the Potency result in [1], in assay [2], in assay [3], in assay [4], in assay [5] and in assay [10] was “inactive” in each case. In addition, the Potency entry in assay [7] and in assay [8] was “inactive” each time.
As for `CCCCCCCC/C=C\CCCCCCCC(=O)OCCO`, the Potency entry in assay [1], in assay [3], in assay [5], in [9] and in assay [8] was “inactive” each time. Besides, the Potency in [2] is 36.2 µM (active).
On to `CCCOC(=O)c1c(Cl)c(Cl)c(Cl)c(Cl)c1C(=O)OCCC`, for which the Potency entry in assay [1], in [2], in [4], in [5], in assay [6] and in assay [7] was “inactive” throughout.
